Compound activity (PubChem BioAssay)
NS3h inh CB – HCV NS3 helicase inhibitors, primary screen, biochemical, fluorescence polarization, ChemBridge library; NS3h Cy5-dT15 DNA binding; Hepatitis C virus NS3 helicase; AID 687043, 2013; inhibition, % at 100 µM; 16,000 tested, 1.6% active;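 active = inhibition above the average over every tested compound plus 3 SD, cut at about 40% in these data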
Cy5 interf NS3h – Cy5 fluorescence quenchers or enhancers, artefact control for HCV NS3 helicase inhibitor project, biochemical, ChemBridge library, Cy5 readout | Cy5-dT15 DNA with NS3h, fluorescence interference; actives lie on both sides; signal over control mean, under 1 quenches | fluorescence interference ratio at 100 µM | 16,000 tested, 6% active;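 active = compound fluorescence over control fluorescence at most 0.8, a quencher, or at least a set upper limit, an enhancer; inactive = ratio between 0.8 and the set upper limit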
Starred values were filed as active, the others as inactive. Hits are enriched below; roughly 6.9% of the tested compounds scored in any of these assays.

`CCOc1ccccc1NC(=O)c1ccc([N+](=O)[O-])cc1` gave NS3h inh CB -7 and Cy5 interf NS3h 1.
For CC(/C=C1\SC(=S)N(C(Cc2ccccc2)C(=O)O)C1=O)=C\c1ccccc1 (stereo not given) the results were NS3h inh CB -2 and Cy5 interf NS3h 1.
CCN(CC)c1ccc(NC(=O)c2cccc(OCc3ccccc3)c2)cc1 was read as NS3h inh CB 19 and Cy5 interf NS3h 0.98.
Screening O=C(Nc1ccc(N2CCOCC2)cc1)c1cccc(Cl)c1Cl returned NS3h inh CB 20 and Cy5 interf NS3h 0.67*.
For O=C(NCc1ccccc1)/C(NC(=O)c1ccccc1)=C1\c2ccccc2-c2ccc([N+](=O)[O-])cc21 the results were NS3h inh CB 4 and Cy5 interf NS3h 1.
Cc1ccsc1C1Nc2ccc3ccccc3c2C2=C1C(=O)CC(C)(C)C2 (stereo not given) was read as NS3h inh CB 12 and Cy5 interf NS3h 0.97.
Screening O=C(COc1ccc(Cl)cc1)Nc1nc(-c2ccc(Cl)cc2)cs1 returned NS3h inh CB 13 and Cy5 interf NS3h 0.93.
`CCOc1ccc(N(CC(=O)Nc2ccc(Br)cc2)S(=O)(=O)c2ccc(SC)cc2)cc1` gave NS3h inh CB -2 and Cy5 interf NS3h 1.1.
CCOC(=O)C1=C(N)OC2=C(C(=O)CCC2)C1c1ccc(Cl)cc1Cl (stereo not given) was read as NS3h inh CB 1 and Cy5 interf NS3h 1.
`CCOc1ccccc1NC(=O)c1c(NC(=O)C(F)(F)F)sc2c1CCCCC2` gave NS3h inh CB 33 and Cy5 interf NS3h 1.2*.
`CCOC(=O)c1ccccc1NC(=O)CN(c1ccc(C)cc1)S(=O)(=O)c1ccc(OCC)cc1` gave NS3h inh CB 6 and Cy5 interf NS3h 1.1.
For O=C1C(=O)N(Cc2ccccc2)C(c2ccc([N+](=O)[O-])cc2)C1=C(O)c1ccccc1 (stereo not given) the results were NS3h inh CB -8 and Cy5 interf NS3h 0.98.
`Cc1cccc(NC(=O)CSc2nsc(SCC(=O)Nc3cccc(C)c3)n2)c1` gave NS3h inh CB 2 and Cy5 interf NS3h 0.94.
For COc1ccc(Cl)cc1NC(=O)C1=C(C)NC(=S)NC1c1ccccc1Br (stereo not given) the results were NS3h inh CB 9 and Cy5 interf NS3h 0.99.
Screening COc1ccc(/C=C2\SC(=S)N(CC(=O)Nc3ncc(Cc4cccc([N+](=O)[O-])c4)s3)C2=O)cc1OC returned NS3h inh CB 15 and Cy5 interf NS3h 0.98.
NC(=S)N/N=C(\Cc1ccccc1)c1ccc(-c2ccccc2)cc1 was read as NS3h inh CB 23 and Cy5 interf NS3h 1.
`Cc1ccc(N2C=NNC(=O)C2)cc1C` gave NS3h inh CB 6 and Cy5 interf NS3h 1.1.
Screening CC(=O)NC1=NC(=O)/C(=C/c2cc(Cl)ccc2OCc2c(F)cccc2Cl)S1 returned NS3h inh CB 5 and Cy5 interf NS3h 0.77*.
`O=C1S/C(=C/c2ccccc2)C(=O)N1CC(=O)N1c2ccccc2Sc2ccc(Cl)cc21` gave NS3h inh CB -12 and Cy5 interf NS3h 1.1.
For COC(=O)c1ccc(NC(=S)NC(=O)c2ccc(OC)cc2)cc1 the results were NS3h inh CB 21 and Cy5 interf NS3h 0.95.
For COc1ccc(C(=O)c2coc3ccc(O)cc23)cc1 the results were NS3h inh CB 16 and Cy5 interf NS3h 1.
Screening Cc1ccc(C(O)=C2C(=O)C(=O)N(CCCC(=O)O)C2c2ccc(Br)cc2)cc1 (stereo not given) returned NS3h inh CB 9 and Cy5 interf NS3h 1.2*.
COCCCNC(=O)COc1ccc2ccccc2c1 was read as NS3h inh CB 2 and Cy5 interf NS3h 1.1.
Screening O=C(Cc1ccccc1)Nc1ccc(-c2nc3ccccc3s2)c(O)c1 returned NS3h inh CB 4 and Cy5 interf NS3h 1.2*.
For CCN1C(=O)/C(=C\c2ccc(-c3ccc(I)cc3)o2)SC1=S the results were NS3h inh CB 9 and Cy5 interf NS3h 0.72*.
Cc1cc(C(F)(F)F)nn1CC(=O)Nc1sc2c(c1C(N)=O)CCC(C)C2 (stereo not given) was read as NS3h inh CB 10 and Cy5 interf NS3h 0.75*.
`CC12CC3(C)CC(C)(C1)CC(C(=O)NCCO)(C2)C3` gave NS3h inh CB 14 and Cy5 interf NS3h 1.3*.
C=CCn1c(SCC(=O)O)nnc1-c1ccc(OC)cc1 was read as NS3h inh CB -4 and Cy5 interf NS3h 1.
Screening Cc1ccc(N2C(=O)/C(=C/c3ccc(OCc4cccc(C(=O)O)c4)cc3)C(=O)NC2=S)cc1 returned NS3h inh CB 28 and Cy5 interf NS3h 1.1.
Screening COc1ccc(C2=C/C(=C/c3ccc([N+](=O)[O-])cc3)C(=O)O2)c(OC)c1 returned NS3h inh CB 9 and Cy5 interf NS3h 0.67*.
COc1ccc(NC(=O)/C(C#N)=C/c2cc(C)n(-c3cccc4ccccc34)c2C)cc1 was read as NS3h inh CB 0 and Cy5 interf NS3h 0.97.
`O=C(CSc1ccccc1)Nc1cccc([N+](=O)[O-])c1` gave NS3h inh CB 5 and Cy5 interf NS3h 0.95.
`O=[N+]([O-])c1ccc2c(c1)ONC(c1ccc(Cl)cc1)=N2` gave NS3h inh CB 22 and Cy5 interf NS3h 0.67*.
`CCN(CC)c1ccc(/C=C2/C(=O)NN(c3ccc(C)c(Cl)c3)C2=O)c(O)c1` gave NS3h inh CB 4 and Cy5 interf NS3h 1.1.
For CCOC(=O)C1=C(C)NC(=S)NC1c1ccc(C(=O)O)cc1 (stereo not given) the results were NS3h inh CB 9 and Cy5 interf NS3h 1.
`Cc1ccc(N2C(=O)CC(NCCc3cccc(Cl)c3)C2=O)cc1` (stereo not given) gave NS3h inh CB 8 and Cy5 interf NS3h 1.1.
Screening N/C(=N/OC(=O)c1ccccc1I)c1ccccn1 returned NS3h inh CB 11 and Cy5 interf NS3h 1.1.
`CC1=C(C(=O)OC(C)C)C(c2ccc(F)cc2)C(C(=O)OC(C)C)=C(C)N1` gave NS3h inh CB 23 and Cy5 interf NS3h 0.93.
Screening O=C(NC[n+]1ccccc1)c1ccc(Cl)cc1 returned NS3h inh CB 3 and Cy5 interf NS3h 1.2*.
For O=C1NC(=O)N(c2ccc(I)cc2)C(=O)/C1=C\C=C\c1ccco1 the results were NS3h inh CB 21 and Cy5 interf NS3h 0.77*.
COc1ccc(C(=O)Oc2cccc(C(=S)N3CCOCC3)c2)cc1 was read as NS3h inh CB 14 and Cy5 interf NS3h 0.96.
O=C1C2C(c3ccccc3)OC3(C(=O)c4ccccc4C3=O)C2C(=O)N1c1ccc([N+](=O)[O-])cc1 (stereo not given) was read as NS3h inh CB 8 and Cy5 interf NS3h 0.99.
For Cc1ccc(/C=C2\C(=O)NC(=S)N(c3ccc(Br)cc3)C2=O)o1 the results were NS3h inh CB 7 and Cy5 interf NS3h 1.1.
Cc1[nH]c2ccccc2c1/C=N\NC(=O)c1cccc([N+](=O)[O-])c1 was read as NS3h inh CB -2 and Cy5 interf NS3h 0.63*.
For COc1ccc(C(=O)CC(c2ccc(C(C)C)cc2)S(=O)(=O)c2ccc(C)cc2)cc1 (stereo not given) the results were NS3h inh CB 18 and Cy5 interf NS3h 0.73*.
Cc1cc(Nc2cc(Cl)cc(Cl)c2)n2ncnc2n1 was read as NS3h inh CB -1 and Cy5 interf NS3h 0.91.
CC(=O)Oc1cccc(N2C(=O)c3ccc(C(=O)Nc4cccc(C(=O)NCC(C)C)c4)cc3C2=O)c1 was read as NS3h inh CB 15 and Cy5 interf NS3h 0.73*.
`O=C(/C=C/c1ccccc1)NC(=S)Nc1ccc(I)cc1` gave NS3h inh CB -18 and Cy5 interf NS3h 1.1.
Screening O=C1/C(=C/c2ccc(Br)o2)SC(=S)N1c1cccc(C(F)(F)F)c1 returned NS3h inh CB 3 and Cy5 interf NS3h 0.86.
For C=CCNC(=O)c1ccc(-c2ccc([N+](=O)[O-])cc2)o1 the results were NS3h inh CB 24 and Cy5 interf NS3h 0.96.
